Where a name gives a salt, the structure may show the parent alone. ± gives the standard deviation of the averaged measurements.
Test system: RDEB dermal fibroblasts EB119
Assay: day of extracellular matrix detachment from plate (days); higher = delayed detachment (less fibrotic matrix)
Conditions: compound concentration: 10 uM

| SMILES | day of extracellular matrix detachment from plate |
| --- | --- |
| CCCCCCCCc1ccc(CCC(N)(CO)CO)cc1 [Fingolimod (FTY720) HCl] | 26 ± 1.4 |
| CNC(=O)[C@H](Cc1ccccc1)NC(=O)[C@H](CC(C)C)[C@H](CSc1cccs1)C(=O)NO [Batimastat (BB-94)] | 18 |
| Cc1cc(/C=C/C#N)cc(C)c1Nc1ccnc(Nc2ccc(C#N)cc2)n1 [Rilpivirine] | 39 |
| CSc1ccc2c(c1)N(CCC1CCCCN1C)c1ccccc1S2 (centres undefined) [Thioridazine HCl] | 39 |
| COCCCOc1ccnc(C[S+]([O-])c2nc3ccccc3[nH]2)c1C (centres undefined) [Rebeprazole sodium] | 25 |
| O=C(O[C@H]1CN2CCC1CC2)N1CCc2ccccc2[C@@H]1c1ccccc1 [Solifenacin succinate] | 33.3 ± 1.1 |
| CN1CCC(COc2cnc(-c3cccc(Cn4nc(-c5cccc(C#N)c5)ccc4=O)c3)nc2)CC1 | 15.5 ± 3.5 |
| O=C(O)CCCCCCCC(=O)O [Azelaic acid] | 26.3 ± 1.1 |
| CC(C)(CO)[C@@H](O)C(=O)NCCCO [D panthenol] | 26 ± 1.4 |
| CCOC(=O)[C@H]1O[C@@H]1C(=O)N[C@@H](CC(C)C)C(=O)NCCC(C)C [Aloxistatin] | 25 |
| CCN(CC)CCCC(C)Nc1ccnc2cc(Cl)ccc12 (centres undefined) [Chloroquine Phosphate] | 35.3 ± 1.1 |
| O=C1C(O)=C([C@H]2CC[C@H](c3ccc(Cl)cc3)CC2)C(=O)c2ccccc21 [Atovaquone] | 26 ± 1.4 |
| C[N+](C)(CCOc1ccccc1)Cc1ccccc1.O=C([O-])c1cc2ccccc2cc1O [Bephenium Hydroxynaphthoate] | 26 ± 1.4 |
| CC(C)[C@H]1C(=O)N[C@@H](CCCNC(=N)N)C(=O)NCC(=O)N[C@@H](CC(=O)O)C(=O)N[C@H](Cc2ccccc2)C(=O)N1C [Cilengitide] | 4 |
| OC(c1cc(C(F)(F)F)nc2c(C(F)(F)F)cccc12)C1CCCCN1 (centres undefined) [Mefloquine HCl] | 39 |
| C=CC[C@@H]1/C=C(\C)C[C@H](C)C[C@H](OC)[C@H]2O[C@@](O)(C(=O)C(=O)N3CCCC[C@H]3C(=O)O[C@H](/C(C)=C/[C@@H]3CC[C@@H](O)[C@H](OC)C3)[C@H](C)[C@@H](O)CC1=O)[C@H](C)C[C@@H]2OC [Tacrolimus (FK506)] | 20.7 ± 1.1 |
| Nc1nc(NC2CC2)c2ncn([C@H]3C=C[C@@H](CO)C3)c2n1 [Abacavir sulfate] | 27 |
| CCCN(CCC)C(=O)C1=Cc2ccc(-c3ccc(C(=O)N4CCCC4)cc3)cc2N=C(N)C1 [Motolimod (VTX-2337)] | 26 ± 1.4 |
| CCN(CCO)CCCC(C)Nc1ccnc2cc(Cl)ccc12 (centres undefined) [Hydroxychloroquine Sulfate] | 32 |
